Active and inactive are the calls of the source.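 Rule for the calls: active = fitted potency no more than ten times the top tested concentration; inactive = fitted potency more than ten times the top tested concentration.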
Assay: beta-catenin nuclear translocation by GSK3b inhibition, dose response, orthogonal assay for GSK3b inhibitor project, cell-based, U2-OS, PathHunter, beta-gal complementation, dry powder (AID 624088)
Settings: beta-gal luminescence, 6 h; series mostly up to 26 µM

| Compound | outcome |
| --- | --- |
| Cc1[nH]nc2nc3c(cc12)C(=O)CC(C)(C)C3 | inactive |
| COc1ccccc1C1C2=C(CC(C)(C)CC2=O)Nc2ccccc21 (stereo not given) | inactive |
| COc1ccccc1C1C2=C(CC3(CCCCC3)CC2=O)Nc2n[nH]c(C)c21 (stereo not given) | inactive |
| Cc1[nH]nc2c1C(C1CC1)C1=C(CC(C)(C)CC1=O)N2 (stereo not given) | inactive |
| COc1ccccc1C1C2=C(CC(C)(C)CC2=O)Nc2n[nH]c(-c3ccccc3)c21 (stereo not given) | inactive |
| Cc1ccccc1C1C2=C(CC(C)(C)CC2=O)Nc2n[nH]c(C)c21 (stereo not given) | inactive |
| COc1ccccc1C1C(C(C)=O)=C(C)Nc2n[nH]c(C)c21 (stereo not given) | inactive |
| Cc1[nH]nc2c1C(C1CCCCC1)C1=C(CC(C)(C)CC1=O)N2 (stereo not given) | inactive |
| O/N=C/c1cn(-c2ccccc2)nc1-c1ccc(Cl)cc1 | inactive |
| COc1ccc(-c2nn(-c3ccccc3)cc2CO)cc1 | inactive |
| COc1ccccc1[C@@H]1C2=C(CC(C)(C)CC2=O)Nc2n[nH]c(C)c21 | inactive |
| COc1ccccc1-c1c2c(nc3n[nH]c(C)c13)CCC2=O | inactive |
| COc1ccccc1C1C2=C(CC(C)(C)CC2=O)Nc2onc(C)c21 (stereo not given) | inactive |
| Cc1[nH]nc2c1C(c1ccc(C(F)(F)F)cc1)C1=C(CC(C)(C)CC1=O)N2 (stereo not given) | inactive |
| COc1ccccc1C1C2=C(CCCC2=O)Nc2n[nH]c(C)c21 (stereo not given) | inactive |
| COc1ccccc1[C@H]1C2=C(CC(C)(C)CC2=O)Nc2n[nH]c(C(F)(F)F)c21 | inactive |
| COc1ccc(-c2nn(-c3ccccc3)cc2C(=O)O)cc1 | inactive |
| Cc1[nH]nc2c1C(C)C1=C(CC(C)(C)CC1=O)N2 (stereo not given) | inactive |
| Cc1[nH]nc2c1[C@H](c1ccccc1C(F)(F)F)C1=C(CC(C)(C)CC1=O)N2 | inactive |
| COc1ccccc1C1C2=C(CCC(C)(C)C2=O)Nc2n[nH]c(C)c21 (stereo not given) | inactive |
